Results from PubChem BioAssay (EPA / NIEHS).
Where “and” joins values, the source holds several entries; their conditions need not be identical. Identical values can stand only once. Where a structure was tested more than once in an assay, its records may differ in their call. Calls of active or inactive are those of the source. Rule for the calls: active = hit-call score of the fitted dose curve at least 0.9, where 1 is the maximum; inactive = score below 0.9.

Legend:
[1] = target: Nuclear respiratory factor 1 (Homo sapiens) (UniProt Q16656); assay: ATG_NRF1_CIS: Attagene CIS-FACTORIAL HepG2 Assay for human Nuclear Respiratory Factor 1 (NRF1) Orphan Gene (AID 2282987); conditions: HepG2 NRF1 cis-element reporter, Attagene multiplex; actives raise or lower the signal
Outline: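 Reporter mRNA induction or loss in HepG2 cells after 24 h dosing; cis-regulated reporter constructs report endogenous transcription-factor activity. Quantified by RT-PCR/capillary electrophoresis fluorescence, DMSO-referenced.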

[2] = ATG_NFI_CIS: Attagene CIS-FACTORIAL HepG2 Assay for human Nuclear Factor I (NFI) (AID 2282989); conditions: HepG2 cis-regulatory reporter, NFI response element transcription; actives raise or lower the signal
Outline: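 HepG2, transient MRTU, 24 h exposure; RNA→cDNA→PCR→FAM label→HpaI→CE fluorescence. Bidirectional fit, DMSO = baseline.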

[3] = target: Myc proto-oncogene protein (Homo sapiens) (UniProt P01106); assay: ATG_Myc_CIS: Attagene CIS-FACTORIAL HepG2 Assay for human Myelocytomatosis (Myc) Proto-Oncogene Transcription Factor (AID 2282990); conditions: HepG2, Attagene cis-reporter transcription factor activity; actives raise or lower the signal
Outline: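 After 24 h chemical treatment of HepG2 cells carrying multiplexed cis-regulated reporter constructs, reporter transcripts quantified by RT-PCR and capillary electrophoresis of fluorescent fragments. Gain or loss fitted against DMSO baseline.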

[4] = ATG_NRF2_ARE_CIS: Attagene CIS-FACTORIAL HepG2 Assay for human Nuclear Factor Erythroid 2 Related Factor 2 (NFR2) response to Antioxidant Response Elements (ARE) (AID 2282992); conditions: HepG2 Attagene ARE/NRF2 reporter, transcription factor activity; actives raise or lower the signal;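 for AC50: reporter mRNA level measured by RT-PCR and capillary electrophoresis fluorescence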
Outline: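 HepG2 cells transiently transfected with multiplexed cis-regulated reporter transcription units measure endogenous transcription factor activity. Reporter mRNA at 24 h is quantified by RT-PCR, fluorescent labelling and capillary electrophoresis, with bidirectional fitting relative to DMSO.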

[5] = ATG_Oct_MLP_CIS: Attagene CIS-FACTORIAL HepG2 Assay for human Octamer-Binding Transcription Factor (Oct) (AID 2282993); conditions: HepG2 Attagene cis-factorial Oct reporter, mRNA; actives raise or lower the signal
Outline: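 Multiplexed cis-reporter assay in human liver HepG2 cells, 24 h incubation. Reporter RNA amplified and labelled, then resolved by capillary electrophoresis; DMSO serves as negative control and baseline.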

[6] = BSK_3C_TissueFactor: BioMAP Diversity Plus: 3C Assay for Tissue Factor Biomarker Activity (AID 2282997); conditions: BioMAP 3C HUVEC, tissue factor biomarker readout; actives raise or lower the signal
Outline: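 Human vascular primary cells (umbilical vein endothelium) received test chemical; Tissue Factor was determined by ELISA at 24 h, and both gain and loss of signal versus DMSO were fitted.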

[7] = BSK_3C_uPAR: BioMAP Diversity Plus: 3C Assay for Urokinase-type plasminogen activator receptor (uPAR) Biomarker Activity (AID 2282998); conditions: BioMAP 3C HUVEC, uPAR biomarker ELISA; actives raise or lower the signal
Outline: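 Dose primary human umbilical vein endothelial cells, incubate 24 h, measure cell-surface uPAR by ELISA, then fit the signal in both directions against the DMSO negative control.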

[8] = BSK_3C_VCAM1: BioMAP Diversity Plus: 3C Assay for Vascular cell adhesion molecule 1 (VCAM1) Biomarker Activity (AID 2282999); conditions: BioMAP 3C HUVEC, VCAM1 ELISA, cytokine-stimulated; actives raise or lower the signal
Outline: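 Endothelial cells from human umbilical vein are treated with test chemical. At 24 h, VCAM-1 is measured by ELISA, and responses in either direction are fitted relative to DMSO.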

Measured: AC50

Sequence of Nuclear respiratory factor 1 (Homo sapiens) (Q16656 whole entry, looked up): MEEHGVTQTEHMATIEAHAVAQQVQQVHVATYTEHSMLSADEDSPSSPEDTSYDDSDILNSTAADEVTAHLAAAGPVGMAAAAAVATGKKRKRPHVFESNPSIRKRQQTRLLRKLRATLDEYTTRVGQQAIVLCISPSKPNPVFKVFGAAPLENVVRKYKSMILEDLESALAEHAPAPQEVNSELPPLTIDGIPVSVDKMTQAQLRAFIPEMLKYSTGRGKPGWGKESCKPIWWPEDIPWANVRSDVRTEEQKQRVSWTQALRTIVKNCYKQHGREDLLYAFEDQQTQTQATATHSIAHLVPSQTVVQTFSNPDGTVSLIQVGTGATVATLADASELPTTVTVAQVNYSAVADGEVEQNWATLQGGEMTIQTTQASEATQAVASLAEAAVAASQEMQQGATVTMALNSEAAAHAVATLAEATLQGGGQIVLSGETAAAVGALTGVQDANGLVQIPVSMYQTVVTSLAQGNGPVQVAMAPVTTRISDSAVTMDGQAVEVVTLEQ
Sequence of Myc proto-oncogene protein (Homo sapiens) (P01106 whole entry, looked up, the tested form may be a part): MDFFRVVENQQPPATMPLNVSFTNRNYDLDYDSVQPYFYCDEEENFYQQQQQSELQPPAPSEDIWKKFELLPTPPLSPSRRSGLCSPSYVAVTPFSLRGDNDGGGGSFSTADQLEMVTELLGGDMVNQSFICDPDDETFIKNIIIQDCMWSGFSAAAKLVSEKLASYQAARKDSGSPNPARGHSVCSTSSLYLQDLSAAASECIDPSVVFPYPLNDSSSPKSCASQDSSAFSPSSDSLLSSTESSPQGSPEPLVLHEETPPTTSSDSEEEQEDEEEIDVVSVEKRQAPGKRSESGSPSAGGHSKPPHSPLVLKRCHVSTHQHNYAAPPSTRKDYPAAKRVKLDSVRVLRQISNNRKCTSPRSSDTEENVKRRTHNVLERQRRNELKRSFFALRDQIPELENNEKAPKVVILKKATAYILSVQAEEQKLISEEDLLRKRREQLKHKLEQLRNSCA

CC(=O)[C@H]1CC[C@H]2[C@@H]3CCC4=CC(=O)CC[C@]4(C)[C@H]3CC[C@]12C
inactive: [1] | [2] | [3] | [4] | [5] | [8]
active: [4] 33.4 µM and 16.3 µM | [6] 13.1 µM | [7] 5.32 µM

C#C[C@]1(O)CC[C@H]2[C@@H]3CCC4=CC(=O)CC[C@@H]4[C@H]3CC[C@@]21CC
inactive: [1] | [2] | [3] | [4] | [5] | [6] | [7] | [8]
active: [4] 52.1 µM

CCN(Cc1c(F)cccc1Cl)c1c([N+](=O)[O-])cc(C(F)(F)F)cc1[N+](=O)[O-]
active: [4] 4.28 µM | [7] 12 µM
inactive: all other assays above

S=C([S-])NCCNC(=S)[S-].[Mn+2]
inactive: all assays above

CCCCCCC(C)OC(=O)COc1nc(F)c(Cl)c(N)c1Cl (configuration not stated)
active: [6] 34.4 µM | [7] 37.8 µM | [8] 18.3 µM
inactive: all other assays above

C[C@]12C[C@H](O)[C@H]3[C@@H](CCC4=CC(=O)CC[C@@]43C)[C@@H]1CC[C@@H]2C(=O)CO
inactive: all assays above

COC(=O)c1c(Cl)nn(C)c1S(=O)(=O)NC(=O)Nc1nc(OC)cc(OC)n1
inactive: all assays above

COc1c(Cl)ccc(Cl)c1C(=O)O
inactive: all assays above

COC(=O)c1ccccc1C(=O)O
inactive: all assays above

COC(=O)c1cccc(C)c1S(=O)(=O)NC(=O)Nc1nc(OCC(F)(F)F)nc(N(C)C)n1
active: [4] 30.9 µM
inactive: all other assays above

CCCOC(=O)c1ccc(C(=O)OCCC)nc1
inactive: all assays above

CCCCC(CC)CN1C(=O)C2C3C=CC(C3)C2C1=O (configuration not stated)
active: [4] 16.7 µM | [5] 17.4 µM | [7] 32.2 µM
inactive: all other assays above

CCCN(CCC)c1c([N+](=O)[O-])cc(C(F)(F)F)c(N)c1[N+](=O)[O-]
inactive: [1] | [2] | [3]
active: [4] 5.51 µM | [5] 4.57 µM | [6] 36.5 µM | [7] 31.8 µM | [8] 30.8 µM

CCCOC(=O)NCCCN(C)C
inactive: all assays above

Oc1ccc(C(c2ccc(O)cc2)C(Cl)(Cl)Cl)cc1
active: [6] 36.4 µM | [7] 31.5 µM | [8] 30.3 µM
inactive: all other assays above

CCOC(=O)NCCOc1ccc(Oc2ccccc2)cc1
active: [4] 13.1 µM | [5] 14 µM | [7] 30.4 µM
inactive: all other assays above

O=C(O)C1(C(=O)Nc2ccc(Cl)cc2Cl)CC1
active: [4] 30.4 µM
inactive: all other assays above

COC(=O)c1ccc(CNS(C)(=O)=O)cc1S(=O)(=O)NC(=O)Nc1nc(OC)cc(OC)n1
inactive: all assays above

CCCN(CCC)C(=O)SCC
inactive: all assays above

CCOC(=O)[C@H](C)Oc1ccc(Oc2nc3ccc(Cl)cc3o2)cc1
active: [4] 50 µM
inactive: all other assays above

CCCCCOC(=O)COc1cc(N2C(=O)C3=C(CCCC3)C2=O)c(F)cc1Cl
active: [4] 20.7 µM | [8] 26.5 µM
inactive: all other assays above

CCC(O)=C1C(=O)CC(C(=O)O)CC1=O (configuration not stated)
active: [4] 35.6 µM
inactive: all other assays above

CCCCOC(=O)[C@@H](C)Oc1ccc(Oc2ccc(C(F)(F)F)cn2)cc1
inactive: all assays above

Cc1nn(C)c(Oc2ccccc2)c1C=NOCc1ccc(C(=O)OC(C)(C)C)cc1
active: [2] 42.4 nM | [4] 0.0249 µM | [5] 0.0401 µM | [7] 7.77 µM | [8] 32.5 µM
inactive: [1] | [3] | [6]

CCOC(=O)COc1cc(-n2ncc(C(F)(F)F)c(C)c2=O)c(F)cc1Cl
inactive: all assays above

CCN(CC)C(=O)c1cccc(C)c1
inactive: all assays above

CC1(C)C(C=C(Cl)Cl)C1C(=O)OCc1cccc(Oc2ccccc2)c1 (configuration not stated)
active: [4] 6.5 µM
inactive: all other assays above

COC(=O)c1ccccc1S(=O)(=O)NC(=O)Nc1nc(OC(F)F)cc(OC(F)F)n1
inactive: all assays above

CCCCOCCOCCOCc1cc2c(cc1CCC)OCO2
active: [4] 7.81 µM
inactive: all other assays above

N[C@@H](Cc1cc(I)c(Oc2ccc(O)c(I)c2)c(I)c1)C(=O)O
not listed: [4]
inactive: all other assays above

CCOC(=O)C(C)Oc1ccc(Oc2cnc3cc(Cl)ccc3n2)cc1 (configuration not stated)
inactive: all assays above

COC(=O)c1ccc(I)cc1S(=O)(=O)NC(=O)Nc1nc(C)nc(OC)n1
inactive: all assays above
